Among all 290,000 compounds or so, about 3,000 (1%) were called active. The full list was thinned out, with actives kept by preference. Unmarked numbers belong to inactive results. No stated cut-off is given here; in the data, active means inhibition mostly above about 36% (no sharp cut-off); inactive means mostly below about 34%.

Our source for the inhibition values is PubChem BioAssay AID1578 (Sanford-Burnham Center for Chemical Genomics, 2009).

This assay in a line: inhibition of NOD1-driven NF-kB reporter – cell-based, luminescence, uHTS, primary screen (AID 1578).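 Further: HEK-293T reporter cells stimulated with the NOD1 agonist gamma-tri-DAP.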 The following applies: NOD1-driven NF-kB luciferase reporter cells, at 4 µM, hits give high values. (In a reporter assay the amount or activity of a reporter protein is the signal.)
In general, inhibition refers to the relative decrease from the control value, in per cent. As to `CCN(CC)S(=O)(=O)c1cc(NC(=O)Cn2ncc(Cl)c(Cl)c2=O)ccc1C`, the inhibition was 62.3% (active).

In the case of `COc1ccccc1C(=O)NC(=S)Nc1ccc2[nH]c(=O)[nH]c2c1`, the inhibition was -36.5%.

For the molecule `COC(=O)Cc1ccc(NC(=O)c2ccc(NC(=O)c3ccco3)cc2)cc1`, the inhibition is -16%.

As for `CC1(C)CCSC(/C=C/c2ccccc2)=N1`, the inhibition was 73.3% (active).

For `CCOc1ccc(S(=O)(=O)N(C)c2ccc(OCC(=O)NCCc3ccc(OC)cc3)cc2)cc1`, the inhibition was -14%.

Consider `CC1CC(C)CN(Cc2nc(N)nc(Nc3ccc4ccccc4c3)n2)C1` (stereo unspecified), for which the inhibition was -11.4%.

Take `Nc1ccccc1C#Cc1ccccc1`: the inhibition was -30.1%.

On to `CN(C)CC(CCCCC(CN(C)C)C(=O)c1ccccc1)C(=O)c1ccccc1` (stereo unspecified), for which the inhibition is -4.1%.

Take `CC(C)c1ccc2c(c1)c(SC(C)(C)C)c(CC(C)(C)C(=O)O)n2Cc1ccc(Cl)cc1`: the inhibition is 37.3% (active).

As to `O=[N+]([O-])c1cc(/C=N/O)ccc1Sc1ccccc1`, the inhibition is 8.1%.

`COc1cc(N=CC2=C(O)c3ccccc3C2=O)cc(OC)c1`: the inhibition is -21.7%.

Consider `CCN1CCS/C1=C/C=C/C1=[N+](CC)CCS1`, for which the inhibition is 14%.

Regarding `Oc1c(Br)cc(Br)c(/C=N/n2c(-c3ccccc3)n[nH]c2=S)c1Br`, the inhibition was 63.3% (active).

Consider `O=C(O)CSc1nc(-c2ccccc2)cc(=O)[nH]1`, for which the inhibition was -22.9%.

Take `O=C1C2CC=CCC2C(=O)N1Cc1ccccc1Cl` (stereo unspecified): the inhibition was -2.8%.

Take `Cc1c(NC(=O)Nc2cccc(C#N)c2)c(=O)n(-c2ccccc2)n1C`: the inhibition is -8.2%.

`O=C(CCSc1ccccc1)NCCSCc1ccccc1`: the inhibition is -33.8%.

With `COc1ccc(C(=O)NCc2nnc(SCC(=O)NCCc3ccccc3)o2)cc1`, the inhibition is -16.6%.

For `Oc1ccc(N=Nc2ccc3c(c2)OCCO3)c(O)c1`, the inhibition was -2.2%.

On to `CN1C2CCC1/C(=C\c1ccc(F)cc1)C(=O)/C2=C/c1ccc(F)cc1`, for which the inhibition was 77.7% (active).

On to `Cc1cc(OCCCCn2ccnc2)cc(C)c1Cl`, for which the inhibition was -18.7%.

Take `COc1ccc(N=CC2=C(O)c3ccccc3C2=O)c(OC)c1`: the inhibition was 72% (active).

For the molecule `CCOC(=O)C(CC)Sc1nnc2n1C(C)(C)Cc1ccccc1-2` (stereo unspecified), the inhibition was -5.8%.

`O=C(c1cc(COc2ccc3ncccc3c2)on1)N1CCCC1`: the inhibition is 19.1%.

Consider `CN1C(=O)C2(C(C#N)=C(N)N(c3cc(Cl)cc(Cl)c3)C3=C2C(=O)CC(C)(C)C3)c2ccccc21` (stereo unspecified), for which the inhibition was -0.6%.

Turning to `C=C(C)Cn1c(NCCC)nc2c1c(=O)n(C)c(=O)n2C`, the inhibition is -26.6%.

Consider `Cc1ccc(S(=O)(=O)N2CCN=C2SCc2ccccc2)cc1`, for which the inhibition was -1.7%.

For `Cc1cccn2c(=O)c3cc(S(=O)(=O)c4ccc(Br)cc4)c(=N)n(C4CCCC4)c3nc12`, the inhibition was -42.6%.

Consider `CCOC(=O)c1sc(NC(=O)c2cccc(S(=O)(=O)N3CCc4ccccc43)c2)c(C#N)c1C`, for which the inhibition was 79.7% (active).

`CO/N=C/c1ccc(Sc2ccc(C)cc2)c([N+](=O)[O-])c1`: the inhibition was 7.3%.

For the molecule `COc1nc(OC)nc(N2CCC(C(=O)NCC3CCCCC3)CC2)n1`, the inhibition is -10.9%.

As to `CCCOC(=O)c1cc(=O)[nH]c2ccccc12`, the inhibition is -5.2%.

Regarding `Cc1nn(Cc2c(Cl)cccc2Cl)c(C)c1NC(=O)/C=C/c1cnn(C)c1C`, the inhibition is 99% (active).

Turning to `COc1cc(/C=N/O)ccc1OCc1ccc(Cl)cc1`, the inhibition was -6.6%.

With `NC(=O)c1cc2ccccc2o/c1=N\NC(=O)c1ccc(F)cc1`, the inhibition is -3.2%.

For the molecule `CCOC(=O)CCCCCN1C(=O)c2cccc3cccc(c23)C1=O`, the inhibition is -23.8%.

For the molecule `Cc1c(C)n(-c2ccccc2)c2ncnc(NCCN(C)C)c12`, the inhibition was 1.2%.

As to `O=C(NN=C1CCCC1)c1cc(Br)ccc1O`, the inhibition was -58.6%.

As for `Cc1ccccc1N1CCN(C(=O)c2ccccc2NC(=O)C2CC=CCC2C(=O)O)CC1` (stereo unspecified), the inhibition was -15.8%.

With `Nc1nnc(SCc2c(F)cccc2Cl)s1`, the inhibition was -8.2%.

With `COc1ccc(NC(=O)Cn2ncc(Cl)c(Cl)c2=O)cc1S(=O)(=O)N1CCOCC1`, the inhibition is 43.5%.

On to `CCCCC(c1nnnn1CC1CCCO1)N1CCN(c2ccccc2)CC1` (stereo unspecified), for which the inhibition was -34.5%.

For `COc1ccc(C(=O)NCc2nnc(SCC(=O)N3CCCCC3)o2)cc1`, the inhibition is -32.2%.

`COCCNC(=S)N/N=C/c1ccccc1C(=O)O`: the inhibition was -17.1%.

As to `Cc1cc(Sc2nnc(N)s2)c2ccccc2n1`, the inhibition was 53.2% (active).

Regarding `COc1cccc(CNCc2ccc(OC)cc2OC)c1`, the inhibition was 3.1%.

For the molecule `CN(Cc1ccccc1)S(=O)(=O)c1ccc2c(c1)CCC(=O)N2`, the inhibition is -21.5%.

On to `COC(=O)C1(c2ccccc2)NC(c2cccs2)C2C(=O)N(C)C(=O)C21` (stereo unspecified), for which the inhibition is -15.5%.

As for `CCN1CCN(C(=S)c2ccc(O)cc2)CC1`, the inhibition is -31%.

Consider `Cc1ccc(CC2C(=O)N(c3cc(Cl)ccn3)C(=O)C2C)cc1` (stereo unspecified), for which the inhibition was -9.5%.

Take `O=[N+]([O-])c1ccc(S(=O)(=O)N/N=C/c2ccco2)cc1`: the inhibition is -34.8%.

In the case of `CCc1ccc(C2CC(=O)Nc3c2c(=O)nc2c(C)cccn32)cc1` (stereo unspecified), the inhibition is -32.6%.

As to `CNC(=O)/C=C1\NC(C)(C)Cc2c1ccc1ccccc21`, the inhibition was 14.5%.

Regarding `O=C(NCc1cccnc1)c1ccc(-c2ccccc2[N+](=O)[O-])o1`, the inhibition was -24.4%.

As for `CCOC(=O)COc1ccc2c(C)cc(=O)oc2c1C(=O)c1ccccc1`, the inhibition was 5.9%.

`CCc1c(C)nc2c(Br)cccc2c1SCCC#N`: the inhibition is 22.1%.

Take `Cc1ccc(S(=O)(=O)Nc2nc3ccccc3nc2NCC2CCCO2)c(C)c1` (stereo unspecified): the inhibition is -1.8%.

Take `CC(C)CCn1c(O)c(N=NC(=O)c2ccco2)c2ccccc21`: the inhibition was 24.4%.

On to `COC(=O)Cc1[nH]n(-c2nc3ccccc3s2)c(=O)c1C(C)=O`, for which the inhibition is -16.2%.

Turning to `Cc1nc2cc(NS(=O)(=O)c3c(C)c(C)cc(C)c3C)ccc2s1`, the inhibition is 22.1%.

With `N#Cc1c(N)nc(Sc2ccc(Cl)cc2)c(C#N)c1-c1ccccc1Cl`, the inhibition was 83.1% (active).
